These results are taken from PubChem BioAssay (NCATS).

The structures appear in SMILES notation. Inconclusive results are not listed. A call without a number means that no potency is given here. Calls of active or inactive are those of the source. Calls follow the shape of the dose curve; as a rule, active = well fitted curve in the direction sought with a large enough effect; inconclusive = small, poorly fitted or top-dose-only effect, or another doubt; inactive = no such curve, though single readings can be large; an effect the other way counts as inactive or inconclusive.

The first experiment can be described thus: qHTS for compounds that reverse cellular toxicity of Amyloid beta (A-beta) peptide in yeast: LOPAC Validation Assay (AID 720559). The note with it: yeast expressing A-beta; series mostly up to 46.1 µM. Put shortly:
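Activity is expressed relative to DMSO and an equimolar ferric chloride/clioquinol mix. Compounds were pinned into medium with A-beta-expressing yeast, grown 48 hr at 30 C, then read by absorbance at 600 nm.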
On to `CNCCC(Oc1ccc(C(F)(F)F)cc1)c1ccccc1` (configuration not stated), for which the compound was classed as inactive.
Regarding `CN(C)CC[C@@H](c1ccc(Cl)cc1)c1ccccn1`, the compound was called inactive.
Regarding `O=C1N=C(O)CN1/N=C/c1ccc(-c2ccc([N+](=O)[O-])cc2)o1`, the compound was classed as inactive.
Consider `COCCOC(=O)C1=C(C)NC(C)=C(C(=O)OC/C=C/c2ccccc2)C1c1cccc([N+](=O)[O-])c1` (configuration not stated), for which the call was inactive.
On the same count and under the same terms, the same measure for `Nc1ncnc2c1ncn2[C@@H]1O[C@H](CO)[C@@H](O)[C@H]1O`: “inactive”; for `CCN(CC)CCOC(=O)C1(C2CCCCC2)CCCCC1`: “inactive”; for `NC1CCN(c2cccc(Cl)n2)CC1`: “inactive”.
Still for that read-out and setting: the same measure for `C#CCN(C)Cc1ccccc1`: “inactive”; for `CSc1ccc2c(c1)N(CCC1CCCCN1C)c1ccccc1S2` (configuration not stated): “inactive”.

A further experiment is described as follows: qHTS for Activators of Parkin Expression: LOPAC Validation Assay (NLuc Reporter) (AID 720572; also: potency is read from the fitted curve at half-maximal effect). The conditions noted are these: Parkin promoter NanoLuc reporter cells, luminescence; series mostly up to 46.1 µM. An outline of the steps:
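Compound effects on Parkin promoter activity were measured as NanoLuc luminescence after 24 h at 37 C. The neuronal reporter line also carried FLuc, which was read first. LOPAC compounds were tested at 7 concentrations, with normalization to DMSO (0%) and positive control (100%).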
On to `CNCCC(Oc1ccc(C(F)(F)F)cc1)c1ccccc1` (configuration not stated), for which the Potency entry was “inactive”.
Regarding `CN(C)CC[C@@H](c1ccc(Cl)cc1)c1ccccn1`, the Potency entry is “inactive”.
For `O=C1N=C(O)CN1/N=C/c1ccc(-c2ccc([N+](=O)[O-])cc2)o1`, the Potency result is “inactive”.
Consider `COCCOC(=O)C1=C(C)NC(C)=C(C(=O)OC/C=C/c2ccccc2)C1c1cccc([N+](=O)[O-])c1` (configuration not stated), for which the Potency was 5.17 µM (active).
For `Nc1ncnc2c1ncn2[C@@H]1O[C@H](CO)[C@@H](O)[C@H]1O`, the Potency entry is “inactive”.
As for `CCN(CC)CCOC(=O)C1(C2CCCCC2)CCCCC1`, the Potency entry is “inactive”.
As to `NC1CCN(c2cccc(Cl)n2)CC1`, the Potency result was “inactive”.
For the compound `C#CCN(C)Cc1ccccc1`, the Potency entry is “inactive”.
On to `CSc1ccc2c(c1)N(CCC1CCCCN1C)c1ccccc1S2` (configuration not stated), for which the Potency entry was “inactive”.

A short description of a further experiment: qHTS for Activators of Parkin Expression: LOPAC Validation Assay (FLuc Reporter) (AID 720573). The note with it: Cell line, PRKN promoter firefly luciferase reporter, vehicle wells = 0, positive control = 100%; series mostly up to 46.1 µM. An outline of the steps:
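A neuronal cell line harbouring FLuc and NLuc reporters behind the Parkin promoter was exposed to compounds for 24 h. Firefly luciferase signal, measured after 10 min with detection reagent, was scaled to DMSO and positive-control wells.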
For `CNCCC(Oc1ccc(C(F)(F)F)cc1)c1ccccc1` (configuration not stated), the compound was classed as inactive.
`CN(C)CC[C@@H](c1ccc(Cl)cc1)c1ccccn1`: the call was inactive.
The same measure, in the same setting: the same measure for `O=C1N=C(O)CN1/N=C/c1ccc(-c2ccc([N+](=O)[O-])cc2)o1`: “inactive”; for `COCCOC(=O)C1=C(C)NC(C)=C(C(=O)OC/C=C/c2ccccc2)C1c1cccc([N+](=O)[O-])c1` (configuration not stated): “inactive”.
As to `Nc1ncnc2c1ncn2[C@@H]1O[C@H](CO)[C@@H](O)[C@H]1O`, the outcome was inactive.
`CCN(CC)CCOC(=O)C1(C2CCCCC2)CCCCC1`: the result was inactive.
As to `NC1CCN(c2cccc(Cl)n2)CC1`, the call was inactive.
On the same count and under the same terms, the result for `C#CCN(C)Cc1ccccc1` reads “inactive”; that for `CSc1ccc2c(c1)N(CCC1CCCCN1C)c1ccccc1S2` (configuration not stated), “inactive”.
